PubChem BioAssay (NCI)
Values joined by “and” are separate entries in the source; they are usually repeats but may differ in a detail not shown here. Equal values may be shown once. Compounds without any hit were thinned out: in the full panel of roughly 83,000, 20% have a hit.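 Negative percent growth values reflect cell death: -40 means 40% of the cells present at the start died, and -100 means all died.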 Active and inactive are the calls of the source.

These molecules were tested on T-47D breast (assay: NCI-60 one-dose screen, 48 h (100 = growth as untreated, 0 = no growth, -100 = all killed)). Conditions: 10 µM.
Procedure: Growth inhibition of the T-47D human tumor cell line is measured as a screen for anti-cancer activity. Cells are grown in 96 well plates and exposed to the test compound for 48 hours. Compounds are tested at a single concentration, which is 10^-5 M for most compounds. The reported endpoint is percent growth (GI% or GIPRCNT), where numbers from 0 - 100% represent growth inhibition, and numbers from -100% - 0 represent cell death. For example, a value of 40 represents 60% growth inhibition. A value of 0 means no net growth occurred over the course of the experiment. A value of -40 indicates 40% of cells at the beginning of the experiment died by the end of the experiment. A value of -100 means all cells are dead at the end of the experiment.
NCI-60 Human Tumor Cell Lines Screen was performed using the standard one-dose NCI protocol, which is described in more detail at https://dtp.cancer.gov/discovery_development/nci-60/default.htm.
Compounds with GIPRCNT values below 10 were considered active. Activity score was based on GIPRCNT using the following formula: […]
Score is 0 for GIPRCNT values of 100 or above, 50 for GIPRCNT values of 0, and 100 for GIPRCNT values of -100.

| Compound | growth |
| --- | --- |
| CC(=O)/C=C/c1ccc(OCc2ccc(Cl)cc2)cc1 | 93.1% (inactive) |

Same assay, conditions: 10 µM unless noted

| Compound | growth |
| --- | --- |
| O=C(/C=C/c1ccc(Cl)s1)c1ccc(Cl)s1 | 88.8% (inactive) and 96.9% (inactive) |
| O=C([C@H]1C[C@H]1c1ccc(S(F)(F)(F)(F)F)cc1)N1CCN(c2cc(Cl)ccc2C(F)(F)F)CC1 | 74.9% (inactive) |
| O=C1/C(=C/c2ccc(-c3ccccc3C(F)(F)F)o2)SC(=S)N1CCc1ccc(O)cc1 | 34.8% (inactive) |
| CCCCC1COc2cccc3c2N1C=C/C3=C\C(=O)N(C)c1cccc(Cl)c1 (stereo not given) | 88.7% (inactive) |
| COc1cc(/C=C2\CCC/C(=C\c3cc(CN4CCCC4)c(O)c(OC)c3)C2=O)cc(CN2CCCC2)c1O | 95.9% (inactive) |
| O=C1C(=C(O)c2ccccc2)C(=O)c2ccccc21 | 103% (inactive) |
| Cc1ccc(S(=O)(=O)Nc2cc(Sc3ccccc3)c(O)c3ccccc23)cc1 | -1.22% (active) |
| Cc1nc2sc(C(=O)Nc3cccc4ccccc34)c(N)c2cc1C(=O)/C=C/c1ccccc1 | 14.5% (inactive) |
| Cc1ccc(NC(=O)N/C(N)=N/c2nc(=O)c3ccccc3s2)cc1 | 109% (inactive) |
| Cc1c(O)c(O)cc2c3c(oc12)CC(c1ccc2c(c1)OCO2)CC3=O (stereo not given) | 67.4% (inactive) |
| Nc1[nH]nc(Nc2ccccc2)c1-c1nc2ccccc2s1 | 2.9% (active) |
| OB(O)c1ccsc1-c1nc2ccc3[nH]ncc3c2c2c1CCCC2 | 53.5% (inactive) |
| C=CCN1C=CC(=O)[C@H](O[Si](C)(C)C(C)(C)C)[C@@H]1/C=C/c1ccccc1 | -80.7% [100 µM] (active) |
| CC(=O)OC[C@]12CCC(C)(C)C=C1[C@H]1CC[C@@H]3[C@@]4(C)CCCNC(C)(C)[C@@H]4CC[C@@]3(C)[C@]1(C)CC2 | 51.8% (inactive) |
| CCOC(=O)c1cc2c(n1Cc1cc(OC)cc(OC)c1Br)-c1nc(NC(C)=O)sc1CCC2 | 38.5% (inactive) |
| CCCCCCCCCCCCCCCC[N+](C)(C)CCN(Cc1ccc(OC)cc1)c1ncccn1 | -5.46% (active) and 42.2% (inactive) |
| C#CCOCC1CN(C)C(=O)O1 (stereo not given) | 126% (inactive) |
| CC(=O)Nc1c(I)c(NC(C)=O)c(I)c(C(=O)O)c1I | 96.6% (inactive) and 102% (inactive) |
| O=[N+]([O-])c1cc(C(F)(F)F)ccc1Sc1ccc(C(F)(F)F)cc1[N+](=O)[O-] | 70% (inactive) |

| Compound | growth |
| --- | --- |
| N#CC1C(=O)c2ccccc2C1c1ccccc1 (stereo not given) | 96.5% (inactive) and 99.9% (inactive) |
| COc1ccc(/C=C/C(=O)c2cc3c(N)c(C(=O)Nc4ccccc4Cl)sc3nc2C)cc1 | 30.3% (inactive) |
| COc1ccc(NC(=O)Nc2ccccc2CNc2nc(Nc3ccc(OCCN4CCCC4)cc3)ncc2Cl)cc1 | 27.2% (inactive) |
| COc1ccc(C(CC(=O)c2ccc3c(c2)OCO3)C(=O)O)cc1OC (stereo not given) | 104% (inactive) and 91.9% (inactive) |
| O=C(/C=C/c1ccccc1)c1cccs1 | 97.3% (inactive) and 104% (inactive) |
| COc1ccc(C/C(C)=C(/c2ccc(OCCN3CCCCCC3)cc2)c2ccc(OC(=O)c3ccccc3)cc2)cc1 | 71.9% (inactive) |
| COc1ccc(-c2[nH]c3ccccc3c2-c2ccc(OC)cc2)cc1 | 41.1% (inactive) |
| COc1cc(C(=O)c2ccccc2C(=O)O)c(OC)c2c1CCCC2 | 90.9% (inactive) and 95.7% (inactive) |
| O=C1CCCCN1CCCCC#Cc1cccc(C#Cc2cccnc2)c1 | 84.1% (inactive) |
| CC(Sc1ccccc1)C(=O)O (stereo not given) | 105% (inactive) |
| Nc1ncnc2c1C(c1ccc([N+](=O)[O-])cc1)c1sc3c(F)cccc3c1O2 (stereo not given) | 71.7% (inactive) |
| CC/C=C\C/C=C\C[C@H](O)C/C=C1/C(=O)C=C[C@@H]1C/C=C\CCCC(=O)OC | 4.23% (active) |
| N#CC1=C(N)Oc2c(sc3c(Br)cccc23)C1c1ccccn1 (stereo not given) | 34.3% (inactive) |
| CCN1C(=S)N(CC)C2C1NC(=S)N2/N=C/C=C/c1ccccc1 (stereo not given) | 36.9% (inactive) |
| O=C1/C(=C/c2ccc(-c3cccc(C(F)(F)F)c3)o2)SC(=S)N1CCc1ccc(O)cc1 | 53.8% (inactive) |
| COc1ccc(-c2nnc3n(C)c(=O)c4ccccc4n23)cc1O | 30.2% (inactive) |
| Cc1ccc(-c2nc3nc(-c4ccccc4)nc(N4CCN(S(=O)(=O)c5ccccc5)CC4)c3o2)cc1 | 94.5% (inactive) |
| COc1ccc2c(c1)c(C(=O)c1nc(-c3cn(C)c4ccccc34)no1)cn2C | 77.5% (inactive) |
| Nc1ncc(-c2ccc3ncnc(N4CCc5ccc(Cl)cc54)c3c2)cc1C(F)(F)F | 12% (inactive) |

Same assay, conditions: 100 µM

| Compound | growth |
| --- | --- |
| CC(=O)/C=C/c1ccc(OCc2ccc(Cl)cc2)cc1 | 20.2% (inactive) |
